JMJD2E inh = JMJD2E (human) inhibition | B2RXH2 | JMJD2E catalytic domain, FDH-coupled NADH fluorescence (FDH is formaldehyde dehydrogenase) | Potency, µM (series often up to 57.1 µM), without a hit: at the highest dose activity change, negative = inhibition, actives largely listed as inhibitors | 1.6% of 230,000 active | AID 2147;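 further: 0% = wells with enzyme and -100% = buffer wells without enzyme; nearly all actives have a fitted effect of over 50% in size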
ALDH1A1 block = blocks purified human ALDH1A1 activity. AID 1030. Potency, µM (highest dose often 75.3 µM), for the others: at the highest dose activity, negative = inhibition, most hits filed as inhibitors. 7.3% of 220,000 active. Purified ALDH1A1, NADH fluorescence, propionaldehyde substrate. P00352;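 further: plate controls were no enzyme wells and a reference inhibitor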
Target sequence (P00352 whole entry, looked up): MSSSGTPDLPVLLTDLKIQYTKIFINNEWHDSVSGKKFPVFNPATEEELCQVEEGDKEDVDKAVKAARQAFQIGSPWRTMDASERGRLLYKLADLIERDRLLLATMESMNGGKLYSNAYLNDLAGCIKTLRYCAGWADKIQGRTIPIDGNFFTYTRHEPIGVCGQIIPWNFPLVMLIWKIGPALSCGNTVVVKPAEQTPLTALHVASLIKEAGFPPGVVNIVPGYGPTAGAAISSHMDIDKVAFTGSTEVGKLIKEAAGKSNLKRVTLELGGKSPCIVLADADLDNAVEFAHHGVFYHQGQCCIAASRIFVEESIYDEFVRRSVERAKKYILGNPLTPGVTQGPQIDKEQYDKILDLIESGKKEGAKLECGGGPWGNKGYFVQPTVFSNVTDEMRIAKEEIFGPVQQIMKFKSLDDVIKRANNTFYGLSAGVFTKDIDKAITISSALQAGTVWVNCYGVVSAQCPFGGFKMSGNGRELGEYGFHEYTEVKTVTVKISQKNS
LMNA splice mod = changes lamin A minigene splicing in HeLa cells; 0.01% of 200,000 active; Potency, µM (titrated, usually from 46.1 µM), without a hit: at the top dose ratio change, negative = inhibition, actives largely listed as inhibitors; HeLa LMNA splicing GFP/RFP minigene ratio, 48 h; active means well fitted inhibition curve with a large enough effect in the signal ratio, with a control signal flat, not every such curve was filed as active; inconclusive means small, poorly fitted or top-dose-only effect, or effect the other way, or a change in a side signal; the % refers to the signal ratio; further: on the % scale 0 is the no-effect control and ±100 the full control effect
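Read-out is the ratio of GFP to DsRed2 object intensity, acquired by 488 nm laser-scanning cytometry on HeLa lamin A-EGFP minigene reporter cells. Compound incubation 48 hrs at 37 °C in Opti-MEM with 2% FBS; DMSO 0.5% final.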
HTT cytoprotect = cytoprotection in Huntington HTT-Q103 PC12 cell model. 0.14% of 230,000 active. PC12 HTT-Q103 induced, cytoprotection, ATP luminescence, 40 h. Potency, µM (doses to about 56.4 µM), for inactives: cytoprotection (ATP increase), hits mostly activators. AID 1471; active means well fitted curve in the direction sought with a large enough effect; inconclusive means small, poorly fitted or top-dose-only effect, or another doubt; inactive means no such curve, though single readings can be large; an effect the other way counts as inactive or inconclusive; further: % of control where 0% means no effect; nearly all actives have a fitted effect of over 45% in size
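PC12 cells stably carrying ecdysone-inducible Htt exon 1 (Q103)–GFP were induced with 100 nM tebufenozide (final) alongside library compounds in a dose series. Cytoprotection was scored as retained ATP by ATPlite luminescence.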
HPGD inh = blocks human HPGD enzyme activity; P15428; purified HPGD, NADH fluorescence kinetic, PGE2 substrate; Potency, µM, inactives show at the highest dose activity change, negative = inhibition, actives largely listed as inhibitors; 4.3% of 150,000 active; AID 894; further: on the % scale 0 is the no-effect control and ±100 the full control effect
Target sequence (P15428 whole entry, looked up): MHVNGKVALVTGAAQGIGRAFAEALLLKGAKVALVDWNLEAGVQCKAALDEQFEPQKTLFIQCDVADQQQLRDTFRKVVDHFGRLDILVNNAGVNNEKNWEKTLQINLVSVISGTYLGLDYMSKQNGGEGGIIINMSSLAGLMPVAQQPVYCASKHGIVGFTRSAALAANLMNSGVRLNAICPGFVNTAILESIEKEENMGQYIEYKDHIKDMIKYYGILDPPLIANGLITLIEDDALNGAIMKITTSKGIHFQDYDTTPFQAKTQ
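NADH formation kinetics: reaction with 30 uM PGE2 and 1 mM NAD+ (final), 20 nM enzyme, Tris-HCl pH 8 with Tween 20, after 15 min compound preincubation at room temperature. Fluorescence change, last versus first of five reads.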
HTT aggregate = mutant huntingtin aggregation inhibition; Potency, µM (titrated, usually from 46.1 µM), for inactives: at the highest dose activity change, negative = inhibition, actives largely listed as inhibitors; 1.1% of 220,000 active; PC12 HttQ103-GFP aggregates, Acumen cytometry, 40 h; active means well fitted curve in the direction sought with a large enough effect; inconclusive means small, poorly fitted or top-dose-only effect, or another doubt; inactive means no such curve, though single readings can be large; an effect the other way counts as inactive or inconclusive; further: on the % scale 0 is the no-effect control and ±100 the full control effect; nearly all actives have a fitted effect of over 60% in size
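Using laser scanning cytometry, GFP-positive aggregates were counted after lysis of PC12 cells induced with 100 nM tebufenozide to express HTT exon 1 Q103–GFP. Compounds were tested in titration.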
* = called active by the depositor; ? = inconclusive; . = not tested or not shown; [ ] = dose if it differs, or a comment. Compounds with a hit are over-represented: about 9.2% of the library has one in this group of screens. Unless noted, the call rests on the fitted dose curve; in most records, active means well fitted inhibition curve with a large enough effect (not every such curve was filed as active); inconclusive means small, poorly fitted or top-dose-only effect, or another doubt; inactive means no such curve, though single readings can be large or run the other way. Potency means the concentration at half of the fitted maximal effect.

SMILES | JMJD2E inh | ALDH1A1 block | LMNA splice mod | HTT cytoprotect | HPGD inh | HTT aggregate
CCOC(=O)CSc1nnc(CSc2nc3sc4c(c3c(=O)[nH]2)CCC4)n1-c1ccccc1 | -4% | 8% | 22% | 11% | 8.9µM* | -8%
COc1ccc(OC)c(-n2c(SCC(=O)N3CCc4ccccc43)nc3c(c2=O)SCC3)c1 | -4% | 8% | -8% | 5%[10 µM] | -15% | -6%
O=C(NCc1ccccc1)NC(=O)c1ccncc1 | 1% | 7% | -5% | -11% | -4% | -11%
S=C(NCc1ccco1)Nc1cccc(Cl)c1 | 4% | ? | ? | 9%[10 µM] | 11µM* | -16%
CC[C@H](NC(C)C)[C@H](O)c1ccc(O)c(O)c1 | 11µM* | 8%[20.9 µM] | 10% | -5%[40.3 µM] | -3% | 13%
O=C(COc1cccc(NC(=O)c2ccccc2)c1)c1ccccc1 | -18% | 8% | 11%[46 µM] | 4%[10 µM] | . | -12%[9.22 µM]
COCCOC(=O)C1=C(C)OC(N)=C(C#N)C1c1cc2cccc(C)c2nc1Cl (stereo unspecified) | 4% | ? | . | . | . | .
O=C(Nc1ccc(F)cc1F)c1ccc(-n2cnnc2)cc1 | . | . | -11%[46 µM] | . | . | .
COC(=O)CCSCC(=O)Nc1ccc(C)c(S(=O)(=O)N2CCCCC2)c1 | -3% | . | . | -10%[10 µM] | . | -13%[9.22 µM]
O=C1CCCC2=C1Sc1ccc(Cl)cc1N2 | -7% | . | . | -17%[10 µM] | . | -29%[9.22 µM]
O=C(N/N=C/c1cn(-c2ccccc2)nc1-c1cccs1)c1ccc(Cl)cc1 | ? | ? | ? | -5%[10 µM] | ? | 11µM*
CCOc1cc(CNc2ccc3c(c2)CCC3)ccc1OC | ? | 20µM* | 5% | 11% | -14% | 7%[9.22 µM]
CC(=O)c1cccc(NC(=O)C23CC4CC(C2)CC(n2cncn2)(C4)C3)c1 | 12% | 10% | 0% | . | -22% | 18%
CN=c1scc(-c2ccco2)n1/N=C/c1ccc(O)c(O)c1 | 25µM* | 28µM* | 22%[46 µM] | -237% | . | 8.9µM*
CC(=O)OC1CC2C(C)(C)C(=O)CC[C@]2(C)C2CC[C@]3(C)C(=CC(=O)OC3c3ccoc3)[C@]12C (stereo partly specified) | -1% | 5% | . | . | 1% | .
CC1=NN(c2ccc(S(=O)(=O)O)cc2)C(=O)/C1=C\c1ccc(Cl)cc1 | . | ? | . | 8%[10 µM] | ? | .
COC1C(O)CC(=O)OC(C)C/C=C/C=C/[C@@H](OC2CCC(N(C)C)C(C)O2)C(C)C[C@@H](CC=O)[C@@H]1O[C@H]1OC(C)[C@H](O[C@@H]2C[C@@](C)(O)C(O)C(C)O2)C(N(C)C)C1O (stereo partly specified) | 1% | 7% | . | -17% | -6% | .
CCn1c(=O)n(CC)c2cc(N3CCCCC3)c(NC(=O)Nc3cc(Cl)ccc3OC)cc21 | . | . | 3%[46 µM] | . | . | .
CCOC(=O)c1noc2ncn(CC(=O)Nc3cccc(Cl)c3)c(=O)c12 | . | . | 7%[46 µM] | . | . | .
CCC(C)(C)n1nnnc1CN1CCC(c2nc3ccc(C)cc3[nH]2)CC1 | 3% | 10µM* | -8% | -5% | -1% | -11%
O=C(CSc1ccc(-c2ccccn2)nn1)NC1CCCCC1 | ? | 5% | 7%[46 µM] | -34% | . | -2%
CC(NC(=S)NCCN1CCOCC1)C12CC3CC(CC(C3)C1)C2 (stereo unspecified) | 2% | ? | 3%[9.22 µM] | -35%[1.9 µM] | . | 11%[9.22 µM]
COc1ccc(CNC(=O)c2sc(=S)n(-c3ccc(OC)cc3)c2N)cc1 | -3% | 19µM* | -7% | -3% | 32µM* | -6%
Cc1cc(/C=N/NC(N)=S)c(C)n1-c1cccc(Cl)c1 | 10% | 25µM* | 1%[46 µM] | . | . | -6%
CN(C)C(=O)c1ccc(-c2cncnc2NCc2cccnc2)cc1 | . | ? | 1% | -11% | . | .
SMILES | JMJD2E inh | ALDH1A1 block | LMNA splice mod | HTT cytoprotect | HPGD inh | HTT aggregate
O=C1C2C3C=CC(C3=C3CCCCC3)C2C(=O)N1c1ccccc1 (stereo unspecified) | 6% | 10µM* | 3% | -1% | -2% | -4%
Cc1nc2cnc(N(C)C)nc2n(Cc2ccc(F)cc2)c1=O | . | ? | . | -19% | ? | .
O=C(NNC(=O)c1ccc(Cl)cc1Cl)Nc1ccccc1 | 10% | 6% | -9% | 10%[10 µM] | -5% | -10%
O=C(COC(=O)COc1ccccc1)Nc1ccc(S(=O)(=O)N2CCOCC2)cc1 | -3% | 32µM* | . | -55% | . | -3%
Cc1cc(C)n2c(SCC(=O)Nc3ncc(C(F)(F)F)cc3Cl)nnc2n1 | -6% | 13µM* | 2% | -13%[10 µM] | -10% | 4%
O=C(CCCN1C(=O)CSc2ncccc21)N1CCN(Cc2ccccc2)CC1 | 4% | 22µM* | -19% | -10%[10 µM] | -3% | -13%
CC(=O)Nc1ccc(C(=O)CSc2nc3ccccc3n2CC(=O)N2CCCC2)cc1 | -4% | 25µM* | -4% | -7% | ? | ?
Cc1ccc2c(CN3CCN(Cc4ccc5c(c4)OCO5)CC3)cc(=O)oc2c1C | -12% | 25µM* | -7% | -56% | -18% | -8%
CCCCCCn1c(CN2CCN(CCO)CC2)nc2c1c(=O)n(C)c(=O)n2C | 6% | 4µM* | -7% | 10%[10 µM] | -7% | 30%
O=C(/C=C/c1ccc(OCc2ccccc2)c(OCc2ccccc2)c1)c1cccnc1 | -10% | 7.1µM* | ? | 3%[1.9 µM] | -25% | 21%
CC(C)OC(=O)c1cccc(C(=O)Oc2ccccc2)n1 | 1% | 9% | -2% | -15% | -18% | -4%
O=C1C=C(NCCOC23CC4CC(CC(C4)C2)C3)C2(CCCCC2)O1 | 2% | ? | ? | -37% | . | -3%
CC(C)CN(CC(C)C)c1nnc(NC(=O)Cn2c(=O)oc3ccccc32)s1 | -3% | 1.4µM* | -9% | -2% | -10% | 18%
CCOC(=O)C1CCCN(Cc2cn3c(-c4ccc(Br)cc4)nnc3s2)C1 (stereo unspecified) | . | . | -21%[46 µM] | . | . | .
Cc1ccccc1C(=O)NNC(=O)/C=C/c1ccccc1 | ? | 11% | -12%[46 µM] | -24% | . | 1%
CCc1c(C)nc(SCc2nc(-c3ccccc3)no2)[nH]c1=O | . | . | -29%[46 µM] | . | . | .
Cc1[nH][nH]c(=O)c1C(c1ccc(-c2ccc(C(=O)O)cc2)o1)c1c(C)[nH][nH]c1=O | ? | ? | 22%[46 µM] | -42% | . | 18%
Cc1cc(C)n(CC(O)Cn2ccc3ccccc32)n1 (stereo unspecified) | -3% | -16% | -2% | -7% | ? | -12%
Cc1nc([N+](=O)[O-])c(C(=O)OCc2ccccc2C#N)n1C | -6% | 4% | -5%[9.22 µM] | -15% | . | 7%
O=C(Nc1ccccc1)C1=C[C@@H](c2ccc(Br)cc2)C[C@@H](OCCCCO)O1 | -7% | 7.9µM* | . | -5%[10 µM] | . | 1%[9.22 µM]
CC(C)=CC[C@@H](O)C1=CC(=O)c2c(O)ccc(O)c2C1=O | . | ? | . | -89% | . | .

From PubChem BioAssay
